Measured values taken from PubChem BioAssay AID1159580 (chemical genetic matrix, 2015).
In all, about 5,500 compounds went through this assay and about 2,000 (36%) were called active. Not shown: some 18% with an inconclusive outcome. Cut-off read from the data, not from the text of the source: active = normalized growth mostly below about 0.91 (no sharp cut-off); inconclusive = no clear call, values can overlap the other calls; inactive = mostly above about 0.92. The list shows a part of the results.

Assay: chemical genetic growth profiling, strain panel (AID 1159580);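 note: tested at 20 µM; growth read once vehicle control cultures reached saturation at 30 °C; 1 = growth at the plate median or of vehicle wells; lower values mean less growth of the strain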
Details: S. cerevisiae deletion strains, growth OD
[1] = locus YMR263W, strain SAP30, hits give low values
[2] = locus YMR307W, strain GAS1, hits give low values
[3] = locus YPL055C, strain LGE1, hits give low values

Measured: normalized growth

CCC1(O)CC2CN(CCc3c([nH]c4ccccc34)[C@@](C(=O)OC)(c3cc4c(cc3OC)N(C)C3[C@]45CCN4CC=C[C@@](CC)([C@@H](OC(C)=O)[C@]3(O)C(=O)OC)[C@H]45)C2)C1 (some centres not stated)
inactive: locus YAL040C, strain CLN3, hits give low values 1 | locus YCL061C, strain MRC1 (second series), hits give low values 1 | locus YDR150W, strain NUM1, hits give low values 1.01 | locus YDR363W, strain ESC2, hits give low values 0.993 | locus YER002W, strain NOP16, hits give low values 1.06 | [1] 0.996 | [2] 0.985 | locus YNL175C, strain NOP13, hits give low values 1.02 | locus YNL197C, strain WHI3, hits give low values 1.03 | locus YNL224C, strain SQS1, hits give low values 1.04 | locus YOR083W, strain WHI5 (second series), hits give low values 1.07 | [3] 1.01 | locus YPL241C, strain CIN2, hits give low values 0.994

COC(=O)c1c(OC)cc2c(c1C)Oc1c(Cl)c(OC(C)=O)c(Cl)c(C)c1C(=O)O2
inactive: locus YAL021C, strain ccr4, hits give low values 1.02 | locus YAL026C, strain drs2, hits give low values 1 | locus YAL030W, strain snc1, hits give low values 0.994 | locus YBL061C, strain skt5, hits give low values 0.977 | locus YBR009C, strain hhf1, hits give low values 1.02 | locus YBR021W, strain FUR4, hits give low values 1.03 | locus YBR023C, strain chs3, hits give low values 0.978 | locus YBR171W, strain sec66, hits give low values 1 | locus YBR229C, strain ROT2, hits give low values 0.989 | locus YBR231C, strain swc5, hits give low values 0.987 | locus YBR279W, strain paf1, hits give low values 0.982 | locus YCL011C, strain gbp2, hits give low values 1.02 | locus YCL016C, strain dcc1, hits give low values 0.99 | locus YCL029C, strain bik1, hits give low values 1.01 | locus YCL061C, strain MRC1, hits give low values 1.01 | locus YCL069W, strain vba3, hits give low values 0.998 | locus YCR088W, strain abp1, hits give low values 0.988 | locus YDL005C, strain med2, hits give low values 1 | locus YDL035C, strain GPR1, hits give low values 1.01 | locus YDL040C, strain nat1, hits give low values 0.955 | locus YDL074C, strain BRE1, hits give low values 1.05 | locus YDL101C, strain DUN1, hits give low values 1.01 | locus YDL134C, strain PPH21, hits give low values 1.02 | locus YDL185W, strain tfp1, hits give low values 1.01 | locus YDL192W, strain arf1, hits give low values 1.01 | locus YDR001C, strain nth1, hits give low values 0.992 | locus YDR069C, strain doa4, hits give low values 0.998 | locus YDR101C, strain arx1, hits give low values 1.01 | locus YDR137W, strain rgp1, hits give low values 0.947 | locus YDR159W, strain sac3, hits give low values 0.948 | locus YDR162C, strain NBP2, hits give low values 1.03 | locus YDR195W, strain ref2 1.03 | locus YDR297W, strain sur2, hits give low values 1 | locus YDR318W, strain mcm21, hits give low values 1 | locus YDR334W, strain swr1, hits give low values 0.99 | locus YDR335W, strain msn5, hits give low values 1 | locus YDR388W, hits give low values 1.01 | locus YDR392W, strain spt3, hits give low values 0.866 | locus YDR502C, strain sam2, hits give low values 1 | locus YEL003W, strain gim4, hits give low values 1 | locus YEL037C, strain rad23, hits give low values 0.984 | locus YEL061C, strain CIN8 (second series), hits give low values 0.979 | locus YEL061C, strain CIN8, hits give low values 0.999 | locus YER015W, strain faa2, hits give low values 1.01 | locus YER016W, strain bim1, hits give low values 0.971 | locus YER110C, hits give low values 1.02 | locus YER111C, strain swi4, hits give low values 0.985 | locus YER155C, strain BEM2 (second series), hits give low values 1.01 | locus YER155C, strain BEM2, hits give low values 0.992 | locus YER167W, strain BCK2, hits give low values 1.02 | locus YFR010W, strain ubp6, hits give low values 0.975 | locus YGL078C, strain dbp3, hits give low values 1.01 | locus YGL086W, strain mad1, hits give low values 1.02 | locus YGL167C, strain pmr1, hits give low values 0.942 | locus YGL173C, strain kem1, hits give low values 0.983 | locus YGL227W, strain vid30, hits give low values 1 | locus YGL240W, strain doc1, hits give low values 0.964 | locus YGL248W, strain PDE1, hits give low values 1.01 | locus YGL253W, strain hxk2, hits give low values 0.977 | locus YGR078C, strain PAC10, hits give low values 1.01 | locus YGR135W, strain pre9, hits give low values 1.01 | locus YGR252W, strain gcn5, hits give low values 1.11 | locus YHR013C, strain ard1, hits give low values 0.966 | locus YHR027C, strain rpn1, hits give low values 1 | locus YHR030C, strain SLT2, hits give low values 1 | locus YHR079C, strain IRE1 (second series), hits give low values 0.997 | locus YHR094C, strain hxt1, hits give low values 1.01 | locus YHR129C, strain ARP1, hits give low values 1 | locus YHR142W, strain chs7, hits give low values 0.985 | locus YHR200W, strain rpn10, hits give low values 1.02 | locus YIL066C, strain RNR3, hits give low values 1.03 | locus YIL073C, strain SPO22, hits give low values 1.09 | locus YIL125W, strain kgd1, hits give low values 1.02 | locus YIR030C, strain dcg1, hits give low values 0.998 | locus YJL092W, strain hpr5, hits give low values 0.992 | locus YJL095W, strain BCK1 (second series), hits give low values 0.975 | locus YJL095W, strain BCK1, hits give low values 1.02 | locus YJL115W, strain asf1, hits give low values 0.996 | locus YJL129C, strain trk1, hits give low values 1.01 | locus YJL134W, strain LCB3, hits give low values 0.998 | locus YJL154C, strain vps35, hits give low values 0.972 | locus YJL164C, strain tpk1, hits give low values 1.01 | locus YJL166W, strain qcr8, hits give low values 1.01 | locus YJL168C, strain set2, hits give low values 0.996 | locus YJL187C, strain SWE1 (second series), hits give low values 1.02 | locus YJL187C, strain SWE1, hits give low values 0.975 | locus YJR043C, strain POL32, hits give low values 1.04 | locus YKL009W, strain mrt4, hits give low values 1.01 | locus YKL068W, hits give low values 0.988 | locus YKL085W, strain MDH1 (second series), hits give low values 1 | locus YKL085W, strain MDH1, hits give low values 1 | locus YKL160W, strain elf1, hits give low values 0.982 | locus YKL190W, strain CNB1, hits give low values 1.01 | locus YKR001C, strain vps1, hits give low values 1.04 | locus YKR026C, strain gcn3, hits give low values 0.996 | locus YKR091W, strain srl3, hits give low values 0.989 | locus YLL001W, strain dnm1, hits give low values 0.992 | locus YLL026W, hits give low values 1 | locus YLL041C, strain sdh2, hits give low values 0.988 | locus YLR027C, strain aat2, hits give low values 0.986 | locus YLR039C, strain RIC1, hits give low values 1.02 | locus YLR058C, strain SHM2, hits give low values 1 | locus YLR102C, strain apc9, hits give low values 1.01 | locus YLR221C, strain rsa3, hits give low values 1.01 | locus YLR258W, strain gsy2, hits give low values 0.998 | locus YLR262C, strain YPT6 (second series), hits give low values 0.979 | locus YLR262C, strain YPT6, hits give low values 1.03 | locus YLR268W, strain sec22, hits give low values 1.02 | locus YLR320W, strain mms22, hits give low values 0.946 | locus YLR330W, strain CHS5, hits give low values 0.998 | locus YLR342W, strain FKS1 (second series), hits give low values 1.05 | locus YLR342W, strain FKS1, hits give low values 0.978 | locus YLR357W, strain rsc2, hits give low values 1.02 | locus YLR370C, strain arc18, hits give low values 0.973 | locus YLR371W, strain rom2, hits give low values 1.01 | locus YLR384C, strain iki3, hits give low values 0.961 | locus YLR418C, strain cdc73, hits give low values 1.07 | locus YML016C, strain PPZ1, hits give low values 1 | locus YML032C, strain rad52, hits give low values 1.02 | locus YML120C, strain ndi1, hits give low values 1.01 | locus YML124C, strain tub3, hits give low values 1.03 | locus YMR058W, strain fet3, hits give low values 0.988 | locus YMR078C, strain ctf18, hits give low values 1.01 | locus YMR125W, strain sto1, hits give low values 0.997 | locus YMR129W, hits give low values 0.999 | locus YMR205C, strain PFK2, hits give low values 0.981 | locus YMR223W, strain ubp8, hits give low values 1 | locus YMR231W, strain pep5, hits give low values 0.974 | [1] 1.02 | [2] 1.03 | locus YNL067W, strain RPL9B, hits give low values 1.02 | locus YNL071W, strain lat1, hits give low values 0.997 | locus YNL209W, strain ssb2, hits give low values 1.01 | locus YNL233W, strain BNI4, hits give low values 1.03 | locus YNL248C, strain rpa49, hits give low values 0.995 | locus YNL250W, strain rad50, hits give low values 1.02 | locus YNL271C, strain bni1, hits give low values 1.02 | locus YNL298W, strain CLA4, hits give low values 1.03 | locus YNL307C, strain MCK1, hits give low values 1 | locus YNL322C, strain KRE1 (second series), hits give low values 1.02 | locus YNR049C, strain mso1, hits give low values 0.982 | locus YNR052C, strain pop2, hits give low values 1.01 | locus YOL006C, strain TOP1, hits give low values 1.29 | locus YOL012C, strain htz1 1.01 | locus YOL147C, strain pex11, hits give low values 0.999 | locus YOR001W, strain rrp6, hits give low values 0.988 | locus YOR061W, strain CKA2, hits give low values 1 | locus YOR069W, strain VPS5, hits give low values 1.01 | locus YOR070C, strain gyp1, hits give low values 0.974 | locus YOR080W, strain dia2, hits give low values 0.977 | locus YOR083W, strain WHI5, hits give low values 1.03 | locus YOR106W, strain vam3, hits give low values 1.03 | locus YOR136W, strain idh2, hits give low values 1.04 | locus YOR144C, strain elg1, hits give low values 1 | locus YOR184W, strain ser1, hits give low values 0.995 | locus YOR265W, strain rbl2, hits give low values 0.981 | locus YOR270C, strain vph1, hits give low values 0.96 | locus YOR290C, strain snf2, hits give low values 0.999 | locus YOR316C, strain cot1, hits give low values 1 | locus YPL051W, strain arl3, hits give low values 0.976 | [3] 1.07 | locus YPL078C, strain atp4, hits give low values 0.996 | locus YPL106C, strain sse1, hits give low values 1.07 | locus YPL240C, strain hsp82, hits give low values 1 | locus YPR119W, strain clb2, hits give low values 1 | locus YPR141C, strain kar3, hits give low values 1.01 | locus YPR163C, strain tif3, hits give low values 1.02 | locus YPR167C, strain met16, hits give low values 0.992 | strain wtn01, hits give low values 1.03
